Assay results published in the supplement of paper PMC7669877.
± gives the uncertainty stated by the source.

tested on: Candidatus Liberibacter solanacearum in potato hairy roots; assay: relative CLso titer (% of untreated control); higher = less inhibition of bacterial titer; details: 10 µM; 72 h
Procedure: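 Primary screen of ~220 Spectrum collection (MicroSource) compounds at 10 µM (0.1% DMSO) on Candidatus Liberibacter solanacearum-infected potato hairy roots in multi-well plates (Gamborg B-5 medium, vacuum infiltrated, 21 °C, dark, 72 h). CLso titer was measured by qPCR of 16S rDNA normalised to potato RPL2 (2^-ddCq), pairwise-standardised against untreated controls, averaged over two biological replicates and expressed as % of untreated.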

Q: How did the “relative CLso titer” value turn out when `CN1CCC[C@@H]1CCO[C@](C)(c1ccccc1)c1ccc(Cl)cc1` was run?
A: Its value is 44.3 ± 12%.

Q: How did the “relative CLso titer” value turn out when `C[C@@H](O[C@H]1OCCN(Cc2n[nH]c(=O)[nH]2)[C@H]1c1ccc(F)cc1)c1cc(C(F)(F)F)cc(C(F)(F)F)c1` was run?
A: The value was 117 ± 51%.

Q: With `Cc1cccc(Nc2ccccc2C(=O)O)c1C` as the compound, how does the “relative CLso titer” value read?
A: The value was 98.7 ± 20%.

Q: How did the “relative CLso titer” value turn out when `CCN1CCCC(OC(=O)C(c2ccccc2)c2ccccc2)C1` (stereo not given) was run?
A: Its value is 188 ± 36%.

Q: `N=C(N)NC(=O)c1nc(Cl)c(N)nc1N` was tested. Which “relative CLso titer” value did it give?
A: Its value is 54.7 ± 1.4%.

Q: For `C[C@H](CCC(=O)O)[C@H]1CC[C@H]2[C@@H]3C(=O)C[C@@H]4CC(=O)CC[C@]4(C)[C@H]3CC(=O)[C@]12C`, which “relative CLso titer” value is on record?
A: Its value is 212 ± 78%.

Q: For `COc1ccc([C@H]2COc3c(ccc(O)c3OC)C2)c(OC)c1O`, which “relative CLso titer” value is on record?
A: The value was 35.5 ± 2.5%.

Q: `O=C(O)CCC(=O)Nc1ccc(S(=O)(=O)Nc2nccs2)cc1` was tested. Which “relative CLso titer” value did it give?
A: Its value is 100 ± 28%.

Q: `Cn1c(=O)c2c(ncn2CC(O)CO)n(C)c1=O` (stereo not given) was tested. Which “relative CLso titer” value did it give?
A: The value was 128 ± 10%.

Q: For `OCCN(CCO)c1nc(N2CCCCC2)c2nc(N(CCO)CCO)nc(N3CCCCC3)c2n1`, which “relative CLso titer” value is on record?
A: Its value is 107 ± 26%.

Q: With `CO[C@@]1(NC(=O)Cc2cccs2)C(=O)N2C(C(=O)O)=C(COC(N)=O)CS[C@@H]21` as the compound, how does the “relative CLso titer” value read?
A: Its value is 130 ± 27%.

Q: Which “relative CLso titer” value does the source give for `C[N+](C)(C)CCOC(N)=O` here?
A: The value was 41.99 ± 0.24%.

Q: With `CC1=C(C(=O)O)N2C(=O)[C@@H](NC(=O)[C@H](N)C3=CCC=CC3)[C@H]2SC1` as the compound, how does the “relative CLso titer” value read?
A: Its value is 114 ± 86%.

Q: With `Clc1ccc(COC(Cn2ccnc2)c2ccc(Cl)cc2Cl)cc1` (stereo not given) as the compound, how does the “relative CLso titer” value read?
A: Its value is 101 ± 35%.

Q: Which “relative CLso titer” value does the source give for `CCN(CCCc1ccccc1)CCCc1ccccc1` here?
A: The value was 66.9 ± 21%.

Q: For `COc1ccc(C[C@H](N)C(=O)N[C@H]2[C@@H](O)[C@H](n3cnc4c(N(C)C)ncnc43)O[C@@H]2CO)cc1`, which “relative CLso titer” value is on record?
A: The value was 91.8 ± 5.9%.

Q: With `CCC[C@@H]1C[C@@H](C(=O)N[C@@H]([C@H]2O[C@H](SC)[C@H](O)[C@@H](O)[C@H]2O)[C@H](C)Cl)N(C)C1` as the compound, how does the “relative CLso titer” value read?
A: Its value is 80.1 ± 32%.

Q: For `CC(=O)OCC(=O)[C@@]1(O)[C@H](C)C[C@H]2[C@@H]3CCC4=CC(=O)C=C[C@]4(C)[C@@]3(F)[C@@H](O)C[C@@]21C`, which “relative CLso titer” value is on record?
A: The value was 101 ± 39%.

Q: `Cn1nnnc1SCC1=C(C(=O)O)N2C(=O)[C@@H](NC(=O)[C@H](O)c3ccccc3)[C@H]2SC1` was tested. Which “relative CLso titer” value did it give?
A: The value was 133 ± 14%.

Q: How did the “relative CLso titer” value turn out when `O=C(O)c1cc(-c2ccc(F)cc2F)ccc1O` was run?
A: Its value is 115 ± 58%.

Q: How did the “relative CLso titer” value turn out when `C[C@]12CC[C@@H]3c4ccc(OC(=O)c5ccccc5)cc4CC[C@H]3[C@@H]1CC[C@@H]2O` was run?
A: Its value is 155 ± 66%.

Q: Which “relative CLso titer” value does the source give for `CN(C)CCOC(c1ccccc1)c1ccccc1.Cn1c(=O)c2[nH]c(Cl)nc2n(C)c1=O` here?
A: The value was 127 ± 74%.

Q: `Nc1ccc(S(=O)(=O)Nc2ccc(Cl)nn2)cc1` was tested. Which “relative CLso titer” value did it give?
A: Its value is 52.4 ± 4.8%.

Q: For `CN(C)[C@@H]1C(O)=C(C(N)=O)C(=O)[C@@]2(O)C(O)=C3C(=O)c4c(O)ccc(Cl)c4[C@@](C)(O)[C@H]3C[C@@H]12`, which “relative CLso titer” value is on record?
A: Its value is 35.8 ± 4.5%.

Q: `CC1=C(/C=C/C(C)=C/C=C/C(C)=C/C(=O)O)C(C)(C)CCC1` was tested. Which “relative CLso titer” value did it give?
A: Its value is 132 ± 9.7%.

Q: How did the “relative CLso titer” value turn out when `CCOC(=O)[C@H](CCc1ccccc1)N[C@@H](C)C(=O)N(CC(=O)O)C1Cc2ccccc2C1` was run?
A: The value was 90.7 ± 30%.

Q: For `CN1CCOC(c2ccccc2)c2ccccc2C1` (stereo not given), which “relative CLso titer” value is on record?
A: The value was 100 ± 38%.

Q: For `CC(C)(Oc1ccc(CCNC(=O)c2ccc(Cl)cc2)cc1)C(=O)O`, which “relative CLso titer” value is on record?
A: The value was 153 ± 64%.

Q: For `O=C(O)P(=O)(O)O`, which “relative CLso titer” value is on record?
A: Its value is 165 ± 29%.

Q: With `NCCc1ccc(O)c(O)c1` as the compound, how does the “relative CLso titer” value read?
A: Its value is 117 ± 26%.

Q: With `CCCCCCCCCCCCCCCC(=O)OC[C@@H](NC(=O)C(Cl)Cl)[C@H](O)c1ccc([N+](=O)[O-])cc1` as the compound, how does the “relative CLso titer” value read?
A: The value was 79.3 ± 10%.

Q: With `CCC1(C)CC(=O)NC1=O` (stereo not given) as the compound, how does the “relative CLso titer” value read?
A: The value was 119.65 ± 0.011%.

Q: Which “relative CLso titer” value does the source give for `Cc1ccc(C(=O)Nc2ccc(S(=O)(=O)O)c3cc(S(=O)(=O)O)cc(S(=O)(=O)O)c23)cc1NC(=O)c1cccc(NC(=O)Nc2cccc(C(=O)Nc3cc(C(=O)Nc4ccc(S(=O)(=O)O)c5cc(S(=O)(=O)O)cc(S(=O)(=O)O)c45)ccc3C)c2)c1` here?
A: The value was 141 ± 37%.

Q: How did the “relative CLso titer” value turn out when `OCC(S)CS` (stereo not given) was run?
A: Its value is 67.2 ± 36%.

Q: How did the “relative CLso titer” value turn out when `NS(=O)(=O)c1cc2c(cc1Cl)N=CNS2(=O)=O` was run?
A: The value was 31 ± 2.7%.

Q: How did the “relative CLso titer” value turn out when `O=C(O)c1cc(=O)c2c(OCC(O)COc3cccc4oc(C(=O)O)cc(=O)c34)cccc2o1` was run?
A: The value was 58 ± 9.1%.

Q: With `Oc1ccc(Cl)c2cccnc12` as the compound, how does the “relative CLso titer” value read?
A: Its value is 36.8 ± 11%.

Q: `CCCN(CCC)C(=O)C(CCC(=O)O)NC(=O)c1ccccc1` (stereo not given) was tested. Which “relative CLso titer” value did it give?
A: The value was 52.8 ± 27%.

Q: With `Clc1cccc(Cl)c1NC1=NCCN1` as the compound, how does the “relative CLso titer” value read?
A: Its value is 55.5 ± 4.1%.

Q: `CN(C)CCC=C1c2ccccc2CCc2ccccc21` was tested. Which “relative CLso titer” value did it give?
A: Its value is 49 ± 2.5%.
